# Screening results (PubChem)
# Rows were chosen to be rich in hits. Some 0.51% of all compounds tested hit in one or more screens of this group.
# Tat transport – blocks Tat-dependent protein export in E. coli. E. coli MC4100 TorA-mCherry Tat export, fluorescence. inhibition, % at 10 µM. 340,000 compounds, 0.036% hits. AID 488895;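 active = mean replicate inhibition at least 50% and at least half of replicates individually reaching 50%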;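 note: exported cargo escapes ClpAP degradation while cytoplasmic cargo is degraded and loses fluorescence; 0% = median of neutral control wells and 100% = median of NaSCN control wells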
# AddAB inh – less growth of phage-infected E. coli with AddAB. E. coli expressing H. pylori AddAB, absorbance growth. inhibition, % at 11.9 µM. 330,000 compounds, 0.29% hits. AID 435030; in the data active = inhibition above about 12%;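 note: 0% = vehicle wells of infected cells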
# phage Ecoli inh – E. coli growth loss with phage present; inhibition, % at 11.9 µM; growth absorbance; AID 651602; 360,000 compounds, 0.26% hits; in the data active = inhibition above about 11%
# E coli growth-1 – bacterial growth inhibition, counter-screen for AddAB inhibitors; E. coli V3065 growth, OD600 absorbance, 18 h; inhibition, % at 11.9 µM; 330,000 compounds, 0.27% hits; AID 449728;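 active = inhibition above the campaign's mean inhibition across all tested compounds plus 3 SD, cut at about 9.9% in these data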;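 note: uninfected addAB+ strain grown without phage in ampicillin broth; 0% = DMSO wells and 100% = ciprofloxacin 0.95 µg/ml wells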
# E coli growth-2 – blocks Escherichia coli growth; 330,000 compounds, 0.21% hits; OD600, 23 h; hits give low values; OD600 absorbance (no concentration beside the values);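 active = OD600 absorbance below the run mean of sample wells minus 3.6 SD, in any replicate, cut at about 0.56 in these data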
# AddAB confirm – growth loss of T4-infected E. coli expressing H. pylori AddAB, confirmed; shares compounds with AddAB inh; E. coli V3065 expressing H. pylori AddAB, T4 phage, OD; T4 phage with gene 2 nonsense mutations; inhibition, % at 11.9 µM; 880 compounds, 64% hits;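 active = mean inhibition above a set limit taken from the earlier primary screen, cut at about 13% in these data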;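 note: higher means less bacterial growth since AddAB block lets phage replicate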
# RecBCD counter – AddAB counter-screen: growth loss of RecBCD+ E. coli infected with mutant T4 phage; shares compounds with AddAB inh; E. coli V66 + mutant T4 phage, OD growth; 880 compounds, 73% hits; inhibition, % at 11.9 µM;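 active = mean inhibition above the mean of solvent-only control wells plus 3 SD, cut at about 4% in these data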;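 note: optical density read after an 18 h incubation at 37 °C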
# bact viab count – reduces bacterial viability, AddAB inhibitor counter-screen | shares compounds with AddAB inh | absorbance (AddAB counterscreen) | inhibition, % at 11.9 µM | AID 488956 | 880 compounds, 35% hits; in the data active = inhibition above about 25%
# * marks the source's active call; other numbers are inactive results; i = inactive; ? = inconclusive; . = no result shown.
SMILES,Tat transport,AddAB inh,phage Ecoli inh,E coli growth-1,E coli growth-2,AddAB confirm,RecBCD counter,bact viab count
Cn1c(/C=C/c2ccc([N+](=O)[O-])o2)nc2ccccc2c1=O,-2,63*,.,79*,0.44*,99*,29*,100*
O=c1c(O)c(-c2ccc(O)c(O)c2)oc2cc(O)cc(O)c12,6,13*,6,10,0.6,9,4,5
Cc1ccc2nc(SCC(=O)Nc3ccc4c(c3)OCCO4)[nH]c2c1,-1,1,-1,0,0.65,.,.,.
CC(C)c1ccc(NC(=S)NC2CCCCCC2)cc1,-4,98*,1,87*,0.7,-4,1,1
O=C(NC(Cc1ccccc1)C(=O)OCc1ccccc1)c1nc[nH]c1C(=O)N1CCN(c2ccccc2)CC1 (stereo not given),.,.,.,.,0.74,.,.,.
CCCNC(=O)Cn1c(=O)oc2cc(S(=O)(=O)N3CCCC3)ccc21,0,55*,-2,37*,0.76,-2,-1,-4
CCOc1ccc2oc(C(=O)O)c(C)c2c1,-8,1,2,2,0.71,.,.,.
Cc1noc(C)c1NC(=O)N(C)CC1Oc2ccc(NS(=O)(=O)c3c(C)noc3C)cc2C(=O)N(C(C)CO)CC1C (stereo not given),.,.,.,.,0.67,.,.,.
O=C(Nc1ccc(S(=O)(=O)N2CCOCC2)cc1)c1ccc([N+](=O)[O-])o1,-12,6,6,4,0.66,.,.,.
Oc1c(Cl)cc(Cl)cc1Sc1cc(Cl)cc(Cl)c1O,.,15*,.,16*,.,10,15*,12
CCC(=O)Nc1cccc(C2=NOC3(C2)CC(C(N)=O)N(C(=O)c2ccccc2C(=O)c2ccccc2)C3)c1 (stereo not given),.,.,.,.,0.71,.,.,.
CCOC(=O)c1[nH]c2ccccc2c1NC(=O)C(CC)CC,12,63*,2,11*,0.71,-3,0,-2
Cn1c([N+](=O)[O-])cnc1COC(N)=O,11,26*,11,17*,0.67,79*,5.2*,57*
Cc1cc(N/N=C/c2ccc([N+](=O)[O-])o2)nc2ccccc12,-1,50*,7,32*,.,43*,4.9*,13
CC(=O)Nc1cccc(NC(=O)CSc2ccc(-c3ccccn3)nn2)c1,-5,5,10,4,0.64,.,.,.
CCOC(=O)c1cn(CC)c2cc(N3CCSCC3)c(F)cc2c1=O,38,75*,7,83*,0.46*,97*,1,11
CCOc1ccc(Cc2onc3c2C(=O)CCC3)cc1OCC,6,99*,3,97*,0.71,-1,0,0
CCn1cc(C(=O)O)c(=O)c2cc(F)c(N3CCN(S(=O)(=O)c4ccc(NC(=O)OC)cc4)CC3)cc21,7,37*,4,18*,0.061*,101*,29*,100*
Cc1ccc(C(=O)N/C(=C\c2ccc(-c3cccc([N+](=O)[O-])c3)o2)C(=O)NCCCN(C)C)cc1,-3,-2,0,-1,0.72,.,.,.
CCCc1cc(C(=O)Nc2ccccc2SC)no1,-6,98*,3,91*,0.76,0,0,-3
Cc1nc2ccccc2c(=O)n1/N=C/c1ccc([N+](=O)[O-])o1,.,9,.,8,.,.,.,.
NC(=S)n1[nH]c(-c2ccc([N+](=O)[O-])cc2)c(N=Nc2cccc(Cl)c2)c1=O,-8,.,2,.,0.64,.,.,.
CC(C(=O)CC(=O)OC(C)(C)C)C(O)c1ccccc1 (stereo not given),.,.,.,.,0.69,.,.,.
O=C(Nc1ccccc1Cl)c1ccc([N+](=O)[O-])o1,-17,31*,9,24*,0.57,92*,10*,29*
COc1ccccc1Nc1nc(NCc2ccco2)c2ccccc2n1,.,-1,4,1,0.59,.,.,.
SMILES,Tat transport,AddAB inh,phage Ecoli inh,E coli growth-1,E coli growth-2,AddAB confirm,RecBCD counter,bact viab count
CCCS(=O)(=O)N1CCC(C(=O)NCc2ccccc2Cl)CC1,-5,12*,6,7,0.73,14*,5.8*,12
O=C(NCc1ccco1)C1CCN(S(=O)(=O)c2ccccc2C(F)(F)F)CC1,3,-2,1,-1,0.69,.,.,.
NC(=O)C1(NC(=O)C2CC3(CC(c4cccc(NC(=O)C5CCC(=O)N5)c4)=NO3)CN2C(=O)c2cnccn2)CC1 (stereo not given),.,.,.,.,0.69,.,.,.
Cc1cc(/C=N/NC(=O)c2ccccc2F)c(C)n1-c1ccccc1,1,131*,4,-1,.,1,2,0
O=C(CCN1C(=O)/C(=C\c2ccccc2)SC1=S)NNC(=O)c1ccccc1O,12,16*,8,9,0.72,3,5.0*,4
Cc1ccc(NC(=O)CSc2ccc(-c3ccccn3)nn2)cc1,7,9,10,4,0.66,.,.,.
CCN(CC)CCN1C(=O)C(=O)C(=C(O)c2ccccc2)C1c1ccccc1F (stereo not given),.,.,.,.,0.69,.,.,.
CCCCC(=O)O[C@H]1CC[C@H]2[C@@H]3CCc4cc(O)ccc4[C@H]3CC[C@]12C,3,97*,4,-1,.,3,0,-1
CCCS(=O)(=O)c1c(S(=O)(=O)CCC)c2c(C)cccn2c1C(N)=O,2,3,2,2,0.7,.,.,.
NC1=NCC(Cc2ccc(O)cc2)N1CCc1cc(C(F)(F)F)cc(C(F)(F)F)c1 (stereo not given),.,.,.,.,0.68,.,.,.
Cc1ccc(C2C3C(=O)N(c4ccccc4)C(=O)C3[C@]3(C)C(=O)N(CC4CC4)CC(=O)N23)o1 (stereo not given in full),.,.,.,.,0.7,.,.,.
CCCNC(=O)c1ccc2c(=O)c(O)c(-c3ccc(F)cc3)[nH]c2c1,-6,18*,.,15*,0.67,11,13*,14
CCc1ccccc1NC(=O)NNC(=O)c1ccc2ccccc2c1O,7,1,5,4,0.71,.,.,.
Nc1ccccc1SCc1cn2cccnc2n1,0,3,3,1,0.73,.,.,.
O=C(N/N=C/C=C/c1ccccc1)NC1CCCCC1,6,37*,4,18*,.,1,0,-2
CCCCn1c(SCC(=O)c2ccc(O)c(O)c2)nc2ccsc2c1=O,-1,15*,.,9,0.66,4,4.7*,4
COC(=O)C1CC1C(NC(=O)C1CC1C(NC(=O)OCc1ccccc1)c1ccccc1)c1ccccc1 (stereo not given),.,.,.,.,0.71,.,.,.
CCOC(=O)N/N=C\c1ccc([N+](=O)[O-])o1,?,31*,6,26*,.,98*,13*,29*
COc1ccc(NC(=O)COc2ccc(C)nc2[N+](=O)[O-])cc1S(N)(=O)=O,-5,15*,7,12*,0.62,46*,7.8*,29*
